Compound activity from PubChem.
SW480 rereplic: A quantitative high throughput screen for small molecules that induce DNA re-replication in SW480 colon adenocarcinoma cells | Potency, µM (top dose mostly 46.1 µM), inactives show top-dose re-replication activation, actives largely listed as activators | AID 624297, 2012 | 340,000 tested, 1.8% active | SW480 DNA re-replication, Hoechst DNA content imaging, 48 h; further: potency means the concentration at half of the fitted maximal effect; % of control where 0% means no effect; nearly all actives have a fitted effect of over 55% in size
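Cells (250 per well) received 23 nL compound or DMSO by pin tool and were kept 48 hr at 37 C, 5% CO2. Nuclei were then stained with Hoechst for 40 min and scanned for DNA content.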
Giardia kill: Small Molecules that selectively kill Giardia lamblia: qHTS. 340,000 tested, 0.15% active. activity change, % at 7.66 µM, hits read low. Giardia lamblia trophozoite viability; in the data active means activity change below about -80%; inconclusive means between about -30% and that limit;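 further: parasites exposed to compound for two days anaerobically before the ATP read; on the % scale 0 is the no-effect control and ±100 the full control effect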
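Killing of trophozoites was scored by loss of ATP luminescence after a 48 hrs anaerobic exposure to compounds at 37 deg C, using 100 cells per well.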
KB-3-1 tox: qHTS assay for MDR1-selective chemotherapeutics: Primary screen using the parental adenocarcinoma cell KB-3-1; KB-3-1 viability, CellTiter-Glo ATP luminescence, 72 h; Potency, µM (series often up to 46.1 µM), hits mostly cytotoxic; 400,000 tested, 1.4% active; further: potency means the concentration at half of the fitted maximal effect; on the % scale 0 is the no-effect control and ±100 the full control effect; nearly all actives have a fitted effect of over 60% in size
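KB-3-1 cells, DMEM (no phenol red) + 10% FBS; compound by pin transfer, 72 h, 37 °C. Readout: CellTiter-Glo luminescence after 10 min. Data normalized, curve-fitted.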
KB-V1 cytotox: qHTS assay for MDR1-selective chemotherapeutics: Primary screen using the drug-selected MDR subline cells KB-V1 | Potency, µM (highest dose often 46.1 µM), actives largely listed as cytotoxic | 400,000 tested, 3.4% active | KB-V1 MDR cells viability, CellTiter-Glo, 72 h; further: potency means the concentration at half of the fitted maximal effect; on the % scale 0 is the no-effect control and ±100 the full control effect; nearly all actives have a fitted effect of over 60% in size
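Drug-selected KB-V1 cells, grown in DMEM lacking phenol red with 10% FBS, receive compound titrations; after three days at 37 degrees C, surviving cell ATP is quantified by CellTiter-Glo luminescence and responses normalized and curve-fitted.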
S-ASM inh: Inhibitors of Secretory Acid Sphingomyelinase (S-ASM): qHTS; Sphingomyelin phosphodiesterase (Homo sapiens), P17405; Potency, µM (series often up to 57.5 µM), inactives show at the top dose activity change, negative = inhibition, hits mostly inhibitors; placental ASM, HMU-PC fluorogenic substrate, 60 min; 340,000 tested, 0.006% active; further: potency means the concentration at half of the fitted maximal effect
Target sequence (P17405 47-631 limits assumed): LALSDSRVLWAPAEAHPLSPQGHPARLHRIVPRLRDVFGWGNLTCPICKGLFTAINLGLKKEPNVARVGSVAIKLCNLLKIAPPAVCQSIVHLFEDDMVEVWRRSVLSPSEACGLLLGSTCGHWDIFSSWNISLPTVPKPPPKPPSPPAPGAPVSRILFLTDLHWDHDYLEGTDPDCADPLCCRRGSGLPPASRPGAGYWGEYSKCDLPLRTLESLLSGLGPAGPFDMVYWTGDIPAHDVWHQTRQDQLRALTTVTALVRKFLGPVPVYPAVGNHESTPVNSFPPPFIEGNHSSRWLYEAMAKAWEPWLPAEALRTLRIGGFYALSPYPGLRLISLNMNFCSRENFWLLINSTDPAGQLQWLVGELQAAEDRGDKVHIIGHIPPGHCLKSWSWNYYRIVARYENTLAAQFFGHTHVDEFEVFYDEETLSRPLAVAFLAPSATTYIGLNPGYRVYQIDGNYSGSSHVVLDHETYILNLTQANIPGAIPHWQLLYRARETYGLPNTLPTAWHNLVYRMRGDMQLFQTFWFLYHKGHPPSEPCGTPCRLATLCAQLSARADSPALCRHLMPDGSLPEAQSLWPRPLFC
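Fluorescence read-out (Ex 386 nm, Em 447 nm) after stopping the reaction at pH 10. Enzyme: ASM from human placenta; substrate HMU-PC0, 9 uM final; 60 min, 37 °C. Compound preincubation 10 min, ambient temperature.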
MCF10A rerep: A quantitative high throughput screen for small molecules that induce DNA re-replication in MCF 10a normal breast cells; MCF 10A DNA re-replication, Hoechst nuclear intensity, 48 h; Potency, µM (top dose mostly 46.1 µM), for the others: top-dose activity, positive = re-replication, most hits filed as activators; 350,000 tested, 2.9% active; AID 624296, 2012; further: potency means the concentration at half of the fitted maximal effect; % of control where 0% means no effect; nearly all actives have a fitted effect of over 50% in size
Active calls of the source: *; i = inactive; ? = inconclusive; · = no result given; ! = not confirmed by another sample. Most compounds without a hit are left out; they make up all but 6.9% or so of the library. Unless noted, the call rests on the fitted dose curve; in most records, active means well fitted curve in the direction sought with a large enough effect; inconclusive means small, poorly fitted or top-dose-only effect, or another doubt; inactive means no such curve, though single readings can be large; an effect the other way counts as inactive or inconclusive.

SMILES	SW480 rereplic	Giardia kill	KB-3-1 tox	KB-V1 cytotox	S-ASM inh	MCF10A rerep
Cn1nnnc1Sc1ncnc2scc(-c3cc4ccccc4o3)c12	?	-17	?	?	-4%	?
O=c1c2ccccc2[nH]c2ccc(O)cc12	23µM*	21	i	i	403%	-12%
CCCN(Cc1cc2cc(C)ccc2[nH]c1=O)C(=O)c1cccc([N+](=O)[O-])c1	2.3µM*	15	i	?	-2%	22%
COC(=O)c1ccccc1S(=O)(=O)N(Cc1ccco1)Cc1cc2cc(OC)ccc2[nH]c1=O	0%	-4	i	8.2µM*	8%	-2%
Cc1nnc(Sc2nc3ccccc3o2)c2ccccc12	?	4	?	i	-1%	13µM*
OC(COC(c1ccc(Cl)cc1)c1ccc(Cl)cc1)CN1CCCC1 (configuration not stated)	?	23	?	i	0%	?
O=C(CCCc1ccccc1)NCCc1ccccc1	-1%	-6	i	i	3%	0%
Cc1cc(C(=O)COC(=O)c2cnccn2)c(C)n1-c1ccc(Br)cc1	-5%	-7	?	15µM*	0%	12%
CC(=O)OCc1cnc(C)c2oc(=O)c(C(=O)Nc3ccc(F)cc3C)cc12	·	·	i	i	·	·
Cc1cccc(C(=O)NCC(=O)N2CCCC2)c1	-7%	0	i	?	3%	-4%
COc1ccc(C)cc1NS(=O)(=O)c1cc(Br)cc2c1N(C(C)=O)C(C)C2 (configuration not stated)	·	·	i	i	·	·
COc1ccc(-n2c(C)cc(C(=O)CN3CCC(C)CC3)c2C)cc1	-45%	-6	i	i	2%	0.58µM*
COc1ccc(-c2noc(-c3cccnc3N3CCN(c4ccc(OC)cc4)CC3)n2)cc1	·	·	i	i	·	·
O=C(/C=C/c1ccc(O)cc1)c1ccc(O)cc1O	-53%	7	?	?	4%	15µM*
CNC(=O)CC1C(=O)N(Cc2ccccc2)C(=S)N1NC(=O)c1cccc(F)c1 (configuration not stated)	-9%	-23	i	21µM*	2%	-7%
NC(=O)C1CCN(c2ncc(-c3ccc4c(c3)OC(F)(F)O4)s2)CC1	·	·	i	i	·	·
COc1ccc(NC(=O)CC23CC4CC(CC(Br)(C4)C2)C3)c(OC)c1	-3%	-11	i	i	-1%	2%
CCCCn1nnc(NC(=S)NC(=O)c2ccc(-c3cccc(Cl)c3Cl)o2)n1	-5%	-18	?	15µM*	-16%	14%
Cc1ccnc2c(Cl)ccc(Cl)c12	·	·	i	i	·	·
Cc1cc(Cl)ccc1OCC(=O)Nc1ccncc1	-22%	-6	i	?	1%	16µM*
CC(C)N1CC(O)=C(c2nc3ccccc3[nH]2)C1=N	-1%	-6	i	i	3%	8%
C[N+]1(CC(=O)c2cccc([N+](=O)[O-])c2)CCOCC1	·	·	i	i	·	·
COc1cc(/C=C/C(=O)Nc2nc3ccc(S(=O)(=O)N(C)C)cc3s2)cc(OC)c1OC	10µM*	22	?	i	274%	?
Oc1cc(-c2cccnc2)cc2cccnc12	?	-7	?	?	7%	10µM*
O=C(NCCc1nc2ccccc2[nH]1)c1ccc(F)cc1	3%	-7	?	12µM*	5%	1%
SMILES	SW480 rereplic	Giardia kill	KB-3-1 tox	KB-V1 cytotox	S-ASM inh	MCF10A rerep
COc1ccccc1OCCn1cc(/C=C(\C#N)C(=O)NCc2cccs2)c2ccccc21	-14%	-17	i	18µM*	2%	-6%
CC1CCCN(c2ccc([N+](=O)[O-])cc2C(=O)c2ccccc2)C1 (configuration not stated)	4.1µM*	-20	?	i	-15%	?
COC(=O)c1cc2oc(C)cc2n1Cc1cc(C)ccc1C	·	·	i	i	·	·
COCCSc1ccccc1C(=O)N1CCc2ccccc21	2%	-1	i	?	-1%	?
N#Cc1c(C(F)(F)F)cc(=O)n2c1[nH]c1ccccc12	?	8	i	i	i	18µM*
Cc1cc(C)cc(NC(=O)c2cccc(N3CCCS3(=O)=O)c2)c1	·	·	i	i	·	·
O=C(c1cc([N+](=O)[O-])ccc1N1CCOCC1)N1CCCCC1	-5%	0	?	i	-1%	3%
CC1=CC(C)(C)Nc2ccc(OS(=O)(=O)c3ccc(C)cc3)cc21	-6%	5	i	15µM*	2%	?
COc1ccc(NC(=O)c2sc(=O)n(Cc3ccc(F)c(Cl)c3)c2C)cc1OC	·	·	4.6µM*	?	·	·
CCOc1cc2ccccc2cc1C(=O)OCC(=O)Nc1ccc(Br)cc1	·	·	i	i	·	·
Cn1nc(C(F)(F)F)c(C(=O)Nc2ccc(F)cc2F)c1Oc1cccc(Cl)c1	0%	5	i	?	-3%	-11%
CC(C)c1cc(Br)ccc1OCCCN1C(=O)NC(C)(C)C1=O	11%	15	?	13µM*	-6%	17%
O=C(NCCN1CCOCC1)c1noc2c1CCc1ccccc1-2	-15%	-9	i	12µM*	2%	-2%
O=c1cc[nH]c(=S)[nH]1	0%	·	·	·	·	-1%
FC(F)(F)c1cc(-c2ccco2)nc(N2CCN(Cc3ccccc3)CC2)n1	3%	-8	i	i	-9%	13µM*
CC1=C(c2ccc(C)c(C)c2)S(=O)(=O)N(Cc2ccc(C(=O)Nc3cc(F)ccc3F)cc2)C1=O	·	·	i	i	·	·
CC(=O)Nc1cccc(-c2ccnc3c2CC(C(=O)NCCc2ccccc2)O3)c1 (configuration not stated)	·	·	i	i	·	·
